# High-throughput results: PubChem, National Center for Advancing Translational Sciences (NCATS)
# 12-LOX inh: Primary qHTS assay for inhibitors of human arachidonate 12S-lipoxygenase (ALOX12): Round 2 | Polyunsaturated fatty acid lipoxygenase ALOX12 (Homo sapiens), P18054 | purified 12hLO, xylenol orange hydroperoxide absorbance | Potency, µM (titrated, usually from 108 µM), for inactives: at the top dose activity change, negative = inhibition, actives largely listed as inhibitors | hit rate 1.1% among 580,000; further: potency means the concentration at half of the fitted maximal effect
# Target sequence (P18054 whole entry, looked up): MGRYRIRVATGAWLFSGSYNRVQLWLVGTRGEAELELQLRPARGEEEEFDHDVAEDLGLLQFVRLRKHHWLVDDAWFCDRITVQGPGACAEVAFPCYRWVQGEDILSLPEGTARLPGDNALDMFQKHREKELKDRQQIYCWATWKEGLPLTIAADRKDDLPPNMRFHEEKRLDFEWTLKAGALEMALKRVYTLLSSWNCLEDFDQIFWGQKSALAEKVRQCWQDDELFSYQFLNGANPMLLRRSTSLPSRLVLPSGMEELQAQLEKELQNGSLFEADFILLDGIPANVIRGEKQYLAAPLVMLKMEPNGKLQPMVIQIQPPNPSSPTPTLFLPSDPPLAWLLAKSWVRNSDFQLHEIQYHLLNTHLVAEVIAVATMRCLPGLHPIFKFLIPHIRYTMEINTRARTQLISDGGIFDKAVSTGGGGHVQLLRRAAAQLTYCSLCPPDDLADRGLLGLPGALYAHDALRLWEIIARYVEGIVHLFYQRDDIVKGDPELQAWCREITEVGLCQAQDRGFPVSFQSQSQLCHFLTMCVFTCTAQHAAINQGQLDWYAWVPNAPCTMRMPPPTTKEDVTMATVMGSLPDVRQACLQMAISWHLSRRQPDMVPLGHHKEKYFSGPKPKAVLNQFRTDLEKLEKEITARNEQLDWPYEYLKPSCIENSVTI
#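 Purified human 12hLO (150 nM final) in 25 mM Hepes, 0.01% Triton X-100, pH 7.0 was preincubated 15 min at room temperature with compound. Then 40 uM arachidonic acid was added, 30 min. Hydroperoxide was read by Fe-XO absorbance ratio 573/405 nm.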
# HT1080 IDH1KD tx: qHTS for induction of synthetic lethality in tumor cells producing 2HG: qHTS for the HT-1080-IDH1KD cell line | HT-1080 IDH1 knockdown viability, ATP luminescence, 48 h | Potency, µM (doses to about 46.1 µM), for inactives: at the highest dose activity, negative = toxicity, hits mostly cytotoxic | hit rate 2% among 360,000 | AID 686971, 2013;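 further: potency means the concentration at half of the fitted maximal effect; 0% = DMSO wells and -100% = cell-free medium wells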
#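 CellTiter-Glo luminescence after 48 h compound exposure at 37 degrees C of IDH1-knockdown HT-1080 cells in 5% FBS RPMI. %Activity scaled between DMSO wells and cell-free media wells, with curves fitted and assigned curve classes.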
# IL-1B inflam inh: qHTS for Inhibitors of Inflammasome Signaling: IL-1-beta AlphaLISA Primary Screen; hit rate 4.7% among 360,000; activity change, % at 57.5 µM; THP-1 LPS/ATP IL-1B secretion, AlphaLISA, 16 h; active compounds read low; in the data active means activity change below about -50%; inconclusive means mostly about -30% to -49%
#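 THP-1 cells pretreated 1 hr with compounds (up to 57.5 uM final), then stimulated with LPS (250 ng/mL final) plus ATP (1.25 mM final); secreted IL-1B measured by AlphaLISA after 16 hr, decreased signal indicating inhibition.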
# TDP1 cell noCPT: qHTS for Inhibitors of human tyrosyl-DNA phosphodiesterase 1 (TDP1): qHTS in cells in absence of CPT; hit rate 15% among 420,000; Potency, µM (doses to about 46.2 µM), for the others: at the highest dose activity change, negative = growth inhibition, hits mostly inhibitors; DT40 Tdp1-/- hTDP1 cells, no CPT, ATP luminescence, 48 h; further: potency means the concentration at half of the fitted maximal effect; nearly all actives have a fitted effect of over 55% in size
#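 Stably hTDP1-transfected Tdp1-null chicken DT40 cells were treated with library compounds minus camptothecin and grown for at least 48 hr at 37 °C, after which cellular ATP was quantified by luminescence.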
# TDP1 cell CPT: qHTS for Inhibitors of human tyrosyl-DNA phosphodiesterase 1 (TDP1): qHTS in cells in presence of CPT | chicken DT40 Tdp1-/-;hTDP1 cells + 20 nM CPT, ATP luminescence, 48 h | AID 686979, 2013 | hit rate 12% among 420,000 | Potency, µM (series often up to 46.2 µM), inactives show top-dose activity change, negative = growth inhibition, actives largely listed as inhibitors; further: potency means the concentration at half of the fitted maximal effect; nearly all actives have a fitted effect of over 55% in size
#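 Cell growth measured by CellTiter-Glo luminescence after a minimum 48 h, 37 C compound exposure with 20 nM CPT in Tdp1-knockout DT40 cells stably expressing hTDP1, seeded 400/well; qHTS titration format.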
# HT1080NT lethal: qHTS for induction of synthetic lethality in tumor cells producing 2HG: qHTS for the HT-1080-NT fibrosarcoma cell line; Potency, µM (doses to about 46.1 µM), inactives show at the highest dose activity, negative = less viability, hits mostly cytotoxic; hit rate 1.6% among 360,000; AID 686970, 2013; HT-1080-NT fibrosarcoma viability, CellTiter-Glo ATP luminescence, 48 h;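 further: NT is the 2HG producing partner of a matched IDH1 knockdown line; potency means the concentration at half of the fitted maximal effect; 0% = DMSO-treated cells and -100% = media-only wells without cells; nearly all actives have a fitted effect of over 55% in size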
#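 A 48-hour cytotoxicity screen used HT-1080-NT cells plated 2 hours before compound delivery. ATP-based CellTiter-Glo luminescence measured viability, normalized to DMSO and no-cell controls.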
# Numbers without * were called inactive; u = inconclusive; x = not tested or not shown; [ ] = remark or other dose. Many of the other results were omitted from the sample, so hits are more common in it than they were. Unless noted, the call rests on the fitted dose curve; in most records, active means well fitted curve in the direction sought with a large enough effect; inconclusive means small, poorly fitted or top-dose-only effect, or another doubt; inactive means no such curve, though single readings can be large; an effect the other way counts as inactive or inconclusive. Unless noted, on the % scale 0 is the no-effect control and ±100 the full control effect.
SMILES,12-LOX inh,HT1080 IDH1KD tx,IL-1B inflam inh,TDP1 cell noCPT,TDP1 cell CPT,HT1080NT lethal
CN1C[C@@H]2C[C@H]1C(=O)N(Cc1ccccc1)c1ccccc1O2,44%[176 µM],x,x,x,x,x
O=C([C@@H]1C[C@H](F)CN1S(=O)(=O)c1cccc(C(F)(F)F)c1)N1CCCCC1,8%,x,x,x,x,x
CCc1ccc(NC(=O)COC(=O)/C=C/c2ccco2)cc1,u,-2%,34,u,u,3%
COc1ccc(C(C)=O)cc1Cn1c(C)c(C(=O)NCc2cccc(C(F)(F)F)c2)sc1=O,-6%,u,-22,u,u,-19%
COc1ccc(CN([C@H](C)CO)S(=O)(=O)N(Cc2ccccc2)[C@H](CO)C(C)C)cc1,-13%,8%,0,16µM*,35µM*,12%
O=C(Cc1ccsc1)N1CCOc2ccc(CN3CCc4ccccc4C3)cc2C1,53%,x,x,x,x,x
CCOc1ccccc1NC(=O)C(C)n1nnc2sc3c(c2c1=O)CCCC3 (stereo not drawn),-3%,x,x,15µM*,u,x
CCn1nnc(NC(=O)c2ccc([N+](=O)[O-])o2)n1,-1%,u,-78*,u,u,u
COc1cccc2sc3cc(NCCCN4CCOCC4)ccc3c(=O)c12,-17%,9%,-60*,u,u,3%
Cc1n[nH]c(C)c1C,5%,x,x,x,x,x
Cc1ccc(NS(=O)(=O)c2cc(Br)cc3c2N(C(=O)C2CC2)CC3)cc1C,-12%,x,x,2.1µM*,2.6µM*,x
Cc1cc(-c2ccnc(-n3ncc(C(=O)N(C)CC(O)c4ccccc4)c3C)n2)c(C)s1 (stereo not drawn),0%,x,x,-30%,0%[9.04 µM],x
Cc1cccc(C(=O)N[C@H](C(=O)Nc2ccc(C)c(S(=O)(=O)N(C)C)c2)C(C)C)c1,-3%,1%,-10,15µM*,u,4%
CSc1ccc(CN2CCC(C)(Oc3cccc(F)c3)C2)cc1 (stereo not drawn),u,0%,21,u,u,-11%
O=C(/C=C/c1cn(-c2ccccc2)nc1-c1ccccc1)Nc1ccc(C(=O)O)cc1,-9%,23µM*,-2,u,u,u
CC(NC(=O)Nc1cccc([N+](=O)[O-])c1)(C(F)(F)F)C(F)(F)F,-20%,16µM*,0,u,3.7µM*,u
COc1ccc(/C=N/NC(=O)c2ccn[nH]2)cc1COc1ccc(F)cc1,60%[57.4 µM],-18%,163,u,16µM*,-9%
O=C(NN=C1CCCC1)c1ccc(Br)cc1,18%,-2%,-5,-23%,2%,0%
O=C(O)CCCCNS(=O)(=O)c1ccccc1,-30%,x,x,x,x,x
Cc1ccc(NC(=O)c2nn(CC(C)C)c(=O)c3ccccc23)c(Br)c1,-8%,x,x,x,x,x
N#Cc1cccc(NC(=O)N2CCCC3(CCN(C(=O)c4cnccn4)CC3)C2)c1,14%[57.4 µM],x,x,-7%,20%,x
CCCOC1(NC(=O)c2ccccc2)C(C)=CC(=O)C=C1C,3%,25%,20,u,23µM*,22%
Cc1ccc(NC(=O)C2CCN(c3nnc(-n4cccc4)s3)CC2)cc1Cl,u,x,x,-15%,-13%,x
Cc1ccc(SCC(=O)N(Cc2nc(-c3ccccc3)no2)C(C)C)cc1,-23%,-1%,u,u,18µM*,-1%
CC(C#N)Sc1ncnc2sc(-c3ccccc3)cc12 (stereo not drawn),-1%,-19%,-7,-25%,19%,-25%
